Target: Solute carrier family 2, facilitated glucose transporter member 1 (Homo sapiens) (UniProt P11166)
Experiment: ST_JUDE_LEISH: Cytotoxicity at 2uM final concentration against transgenic Leishmania Mexicana promastigotes LmGLUT1 that are glucose transport deficient and complemented with the human glucose transporter GLUT1. Activity is measured by DNA content using SYBR green in vitro
Type: functional

Chain of Solute carrier family 2, facilitated glucose transporter member 1 (Homo sapiens) (P11166 whole entry): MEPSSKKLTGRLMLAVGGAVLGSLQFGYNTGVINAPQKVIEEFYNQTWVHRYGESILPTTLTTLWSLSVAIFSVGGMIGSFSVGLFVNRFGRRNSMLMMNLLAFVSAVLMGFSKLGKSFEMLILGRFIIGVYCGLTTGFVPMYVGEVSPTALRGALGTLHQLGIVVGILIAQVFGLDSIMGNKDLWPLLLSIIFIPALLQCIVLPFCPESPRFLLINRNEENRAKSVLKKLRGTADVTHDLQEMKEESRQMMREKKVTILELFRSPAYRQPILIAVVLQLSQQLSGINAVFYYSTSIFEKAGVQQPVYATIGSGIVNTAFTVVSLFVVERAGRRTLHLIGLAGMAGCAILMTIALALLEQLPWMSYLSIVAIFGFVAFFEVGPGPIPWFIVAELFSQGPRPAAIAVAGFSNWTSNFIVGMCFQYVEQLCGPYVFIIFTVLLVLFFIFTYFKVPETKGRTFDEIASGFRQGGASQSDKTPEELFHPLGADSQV

| SMILES | inhibition [%] |
| --- | --- |
| c1ccc2c(c1)CN(Cc1ccsc1)CC1(CCN(Cc3c[nH]c4cnccc34)CC1)O2 | 4.5 |
| O=C(NCc1cccc(F)c1)Nc1ccc(-c2ccc(-c3nc4cc(C(F)(F)F)ccc4[nH]3)cc2)cc1 | 0.8 |
| CN(C)CCN(C)Cc1cccc(-c2ccc3c(Nc4cc(O)c(Cl)cc4F)ccnc3c2)c1 | 1.45 |
| COc1cc(CCNC(=N)/C=C/c2ccc(Cl)cc2)ccc1Cl | 2.51 |
| CN1CCN(c2ccc3nccc(CCN4CCC(NCc5ccc6c(n5)NC(=O)CO6)CC4)c3n2)CC1 | -0.03 |
| CC(=O)Nc1ccc(OCCCCCOc2ccc(NC(C)=O)cc2Cl)c(Cl)c1 | 1.91 |
| CN(C)CCCNc1ncnc2c1[nH]c1ccc(Br)cc12 | 1.44 |
| CCCOC(=O)c1ccc(OCCCON2C(=N)N=C(N)NC2(C)C)cc1 | 2.28 |
| COc1cccc(CNC[C@@H](O)[C@H](Cc2ccccc2)NC(=O)c2cc(C(C)C)cc(N3CCCC3=O)c2)c1 | -1.08 |
| CCn1ccc2c(N3CCCS3(=O)=O)cc(C(=O)N[C@@H](Cc3ccccc3)[C@H](O)CNC3CCCCC3)cc21 | -0.74 |
| Cc1cccc2nc(-c3cccc(-c4cccc(CN5CCC(CO)CC5)c4)c3)[nH]c12 | 9.53 |
| O=C(c1cccc(-c2noc(C(F)(F)F)n2)c1)N1CCN(c2nsc3ccccc23)CC1 | -0.16 |
| CC(=O)Oc1c(Br)c(C)nc(C)c1-c1ccc(Oc2ccc(OC(F)(F)F)cc2)cc1 | 1.58 |
| O=C(N[C@@H](Cc1ccccc1)C(=O)NC1CCCc2ccccc21)c1ccc(O)c(-c2cccc(C(F)(F)F)c2)c1 (stereo not given in full) | -3.38 |
| CN1CCN(Cc2ccc(-c3cccc(-c4nc5ccccc5[nH]4)c3)cc2)CC1 | 1.13 |
| CCNc1cc(C(=O)N[C@@H](Cc2ccccc2)[C@H](O)CNCc2cccc(-n3ccnc3)c2)cc(N2CCCC2=O)c1 | -1.37 |
| Cc1cccc(C)c1OC(=O)CSc1nnc(-c2ccccc2O)o1 | 1.32 |
| COc1ccc2nccc([C@@H](O)CN3CCC(NCc4cc5ccc(C#N)cc5[nH]4)CC3)c2c1 | 13.5 |
| CCCCNC(=N)Nc1ccc(OCCCOc2ccc(NC(=N)NCCCC)cc2)cc1 | -1.92 |
| CCCCCCCN1CC[C@@H](C[C@H](N)Cc2ccnc3ccc(OC)cc23)[C@@H](CC)C1 | 0.24 |

| SMILES | inhibition [%] |
| --- | --- |
| O=C(Cc1c[nH]cn1)Nc1cccc(-c2cccc(-c3nc4cc(F)ccc4[nH]3)c2)c1 | -1.27 |
| O=[N+]([O-])c1cccc(C(Nc2ccccn2)c2ccc3cccnc3c2O)c1 (stereo not given) | 4.63 |
| CN1CCCN(c2ccnc3cc4c(cc23)N(C(=O)c2ccc(Cl)cc2)CC4)CC1 | 13.4 |
| CC(C)(C)c1cc(C(=O)N2CCN(c3nccnc3C#N)CC2)n(Cc2ccccc2)n1 | 1.68 |
| CC(C)NCC(O)Cn1c2ccc(Br)cc2c2cc(Br)ccc21 (stereo not given) | 0.74 |
| Cc1ccccc1N1CCN(c2ccc(C(=O)Nc3ccccc3)cc2)CC1 | -0.27 |
| Cc1cc(NCCC(=O)NCCOc2ccccc2)nc(NCCc2ccc(F)cc2)n1 | 2.06 |
| Cc1cc(Br)cnc1CCCCNc1cc(=O)c2ccccc2[nH]1 | 4.59 |
| CC(=O)Oc1cc(C)ccc1C1CCN(CCCCNC(=O)c2ccc(-c3ccc(C(F)(F)F)cc3)cc2)CC1 | 1.9 |
| FC(F)(F)c1ccc(COc2cc(Cl)ccc2Cn2ccnc2)cc1 | 14 |
| CS(=O)(=O)NCCCNCc1ccc(-c2ccc(-c3nc4cc(F)ccc4[nH]3)cc2)cc1 | 7.49 |
| CC(C)CCNC(=N)Nc1ccc(OCCCOc2ccc(NC(=N)NCCC(C)C)cc2)cc1 | 0.62 |
| Cc1ccc(C(O)CNc2ccnc(Nc3cccc(-c4csc(C)n4)c3)n2)cc1 (stereo not given) | -0.56 |
| CC(=O)Oc1c(Cl)c(C)nc(C)c1-c1ccc(Oc2ccc(OC(F)(F)F)cc2)cc1 | 3.62 |
| N#Cc1cccc(C(=O)NC2CCN(CCCCCNC(=O)/C=C/c3ccc(Cl)c(Cl)c3)CC2)c1 | 5.7 |
| COc1cc(C)c(C(O)CNC(C)CCc2ccccc2)cc1C (stereo not given) | 2.16 |
| CC(C)Cc1ccc(N2CCN(CCCCNC(=O)c3ccc(NC(=O)c4ccc(Cl)c(Cl)c4)cc3)CC2)cc1 | 1.28 |
| O=C(NC1CCCCC1)N(CCCn1ccnc1)Cc1csc(-c2ccc(CNCc3ccccc3)cc2)n1 | 0.1 |
| CC[C@H]1CN(CCCC(=O)c2ccccc2)CC[C@H]1CCCc1ccnc2ccc(OC(=O)c3ccccc3)cc12 | 4.64 |
| COc1ccc2c(CCNc3nc(SC)ncc3C(=O)NCCc3ccc(F)cc3)c[nH]c2c1 | 2.09 |

Target: Hexose transporter 1 (Plasmodium falciparum) (UniProt O97467)
Experiment: ST_JUDE_LEISH: Cytotoxicity at 2uM final concentration against transgenic Leishmania Mexicana promastigotes LmPfHT that are glucose transport deficient and complemented with the Plasmodium falciparum hexose transporter. Activity is measured by DNA content using SYBR green in vitro
Type: functional

| SMILES | inhibition [%] |
| --- | --- |
| c1ccc2c(c1)CN(Cc1ccsc1)CC1(CCN(Cc3c[nH]c4cnccc34)CC1)O2 | 3.19 |
| O=C(NCc1cccc(F)c1)Nc1ccc(-c2ccc(-c3nc4cc(C(F)(F)F)ccc4[nH]3)cc2)cc1 | -0.45 |
| CN(C)CCN(C)Cc1cccc(-c2ccc3c(Nc4cc(O)c(Cl)cc4F)ccnc3c2)c1 | -0.99 |
| COc1cc(CCNC(=N)/C=C/c2ccc(Cl)cc2)ccc1Cl | 2.01 |
| CN1CCN(c2ccc3nccc(CCN4CCC(NCc5ccc6c(n5)NC(=O)CO6)CC4)c3n2)CC1 | -0.01 |
| CC(=O)Nc1ccc(OCCCCCOc2ccc(NC(C)=O)cc2Cl)c(Cl)c1 | 1.52 |
| CN(C)CCCNc1ncnc2c1[nH]c1ccc(Br)cc12 | 2.41 |
| CCCOC(=O)c1ccc(OCCCON2C(=N)N=C(N)NC2(C)C)cc1 | -0.38 |
| COc1cccc(CNC[C@@H](O)[C@H](Cc2ccccc2)NC(=O)c2cc(C(C)C)cc(N3CCCC3=O)c2)c1 | 0.91 |
| CCn1ccc2c(N3CCCS3(=O)=O)cc(C(=O)N[C@@H](Cc3ccccc3)[C@H](O)CNC3CCCCC3)cc21 | 1.64 |
| Cc1cccc2nc(-c3cccc(-c4cccc(CN5CCC(CO)CC5)c4)c3)[nH]c12 | 8.91 |
| O=C(c1cccc(-c2noc(C(F)(F)F)n2)c1)N1CCN(c2nsc3ccccc23)CC1 | -1.92 |
| CC(=O)Oc1c(Br)c(C)nc(C)c1-c1ccc(Oc2ccc(OC(F)(F)F)cc2)cc1 | 0.11 |
| O=C(N[C@@H](Cc1ccccc1)C(=O)NC1CCCc2ccccc21)c1ccc(O)c(-c2cccc(C(F)(F)F)c2)c1 (stereo not given in full) | -1.1 |
| CN1CCN(Cc2ccc(-c3cccc(-c4nc5ccccc5[nH]4)c3)cc2)CC1 | 0.78 |
| CCNc1cc(C(=O)N[C@@H](Cc2ccccc2)[C@H](O)CNCc2cccc(-n3ccnc3)c2)cc(N2CCCC2=O)c1 | -0.52 |
| Cc1cccc(C)c1OC(=O)CSc1nnc(-c2ccccc2O)o1 | 2.43 |
| COc1ccc2nccc([C@@H](O)CN3CCC(NCc4cc5ccc(C#N)cc5[nH]4)CC3)c2c1 | 12.8 |
| CCCCNC(=N)Nc1ccc(OCCCOc2ccc(NC(=N)NCCCC)cc2)cc1 | -1.63 |
| CCCCCCCN1CC[C@@H](C[C@H](N)Cc2ccnc3ccc(OC)cc23)[C@@H](CC)C1 | -1.97 |

| SMILES | inhibition [%] |
| --- | --- |
| O=C(Cc1c[nH]cn1)Nc1cccc(-c2cccc(-c3nc4cc(F)ccc4[nH]3)c2)c1 | -0.43 |
| O=[N+]([O-])c1cccc(C(Nc2ccccn2)c2ccc3cccnc3c2O)c1 (stereo not given) | 5.86 |
| CN1CCCN(c2ccnc3cc4c(cc23)N(C(=O)c2ccc(Cl)cc2)CC4)CC1 | 12.5 |
| CC(C)(C)c1cc(C(=O)N2CCN(c3nccnc3C#N)CC2)n(Cc2ccccc2)n1 | 1.96 |
| CC(C)NCC(O)Cn1c2ccc(Br)cc2c2cc(Br)ccc21 (stereo not given) | 0.92 |
| Cc1ccccc1N1CCN(c2ccc(C(=O)Nc3ccccc3)cc2)CC1 | 0.69 |
| Cc1cc(NCCC(=O)NCCOc2ccccc2)nc(NCCc2ccc(F)cc2)n1 | 0.98 |
| Cc1cc(Br)cnc1CCCCNc1cc(=O)c2ccccc2[nH]1 | 6.14 |
| CC(=O)Oc1cc(C)ccc1C1CCN(CCCCNC(=O)c2ccc(-c3ccc(C(F)(F)F)cc3)cc2)CC1 | 2.04 |
| FC(F)(F)c1ccc(COc2cc(Cl)ccc2Cn2ccnc2)cc1 | 9.99 |
| CS(=O)(=O)NCCCNCc1ccc(-c2ccc(-c3nc4cc(F)ccc4[nH]3)cc2)cc1 | 4.28 |
| CC(C)CCNC(=N)Nc1ccc(OCCCOc2ccc(NC(=N)NCCC(C)C)cc2)cc1 | -1.4 |
| Cc1ccc(C(O)CNc2ccnc(Nc3cccc(-c4csc(C)n4)c3)n2)cc1 (stereo not given) | -1.05 |
| CC(=O)Oc1c(Cl)c(C)nc(C)c1-c1ccc(Oc2ccc(OC(F)(F)F)cc2)cc1 | 3.09 |
| N#Cc1cccc(C(=O)NC2CCN(CCCCCNC(=O)/C=C/c3ccc(Cl)c(Cl)c3)CC2)c1 | 5.26 |
| COc1cc(C)c(C(O)CNC(C)CCc2ccccc2)cc1C (stereo not given) | 2.83 |
| CC(C)Cc1ccc(N2CCN(CCCCNC(=O)c3ccc(NC(=O)c4ccc(Cl)c(Cl)c4)cc3)CC2)cc1 | 1.46 |
| O=C(NC1CCCCC1)N(CCCn1ccnc1)Cc1csc(-c2ccc(CNCc3ccccc3)cc2)n1 | 0.82 |
| CC[C@H]1CN(CCCC(=O)c2ccccc2)CC[C@H]1CCCc1ccnc2ccc(OC(=O)c3ccccc3)cc12 | 5.86 |
| COc1ccc2c(CCNc3nc(SC)ncc3C(=O)NCCc3ccc(F)cc3)c[nH]c2c1 | 0.58 |

Reference: ChEMBL document CHEMBL3433997, “St. Jude Leishmania screening dataset” (2016)
